MEKK2mut PB1 HTS: signal of MEK5 binding to mutant human MEKK2 PB1 domain; bead flow cytometry, Alexa488-MEK5 binding to MEKK2 mutant; percent response, % at 10 µM; hit rate 0.35% among 290,000; in the data active = percent response above about 24%, passing the limit was not always enough
GRK2 inh: blocks RNA aptamer binding to human GRK2. P25098. bead flow cytometry, FAM-aptamer displacement from GRK2. inhibition of aptamer binding, % at 10 µM. hit rate 0.59% among 330,000;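 active = inhibition of aptamer binding above 40%, roughly 3 SD of noise, on plates passing a quality check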;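 note: median bead fluorescence of bound FAM aptamer so fluorescent compounds give negative values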
B2AR ag: human beta-2 adrenergic receptor agonism by FAP; hit rate 0.43% among 340,000; Am2.2-beta2AR cells, FAP receptor internalization, flow cytometry; response, % (no concentration beside the values);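 active = response above a set limit, near 3 SD of response in nonfluorescent compounds, cut at about 42% in these data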
MEKK3 PB1 HTS: raises or lowers MEK5 binding to the human MEKK3 PB1 domain. Q99759. bead-based flow cytometry, Alexa488-MEK5 binding to MEKK3; actives lie on both sides; 0 = blocked by unlabeled MEK5, 100 = vehicle. binding response (% of control), % at 10 µM. hit rate 1.4% among 290,000. AID 1529;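 active = binding response more than 3 SD above or below the average of its plate-row segment, actives on both sides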;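 note: Alexa488 bead fluorescence after subtracting the streptavidin-only scavenger bead signal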
MEKK2 WT-MEK5: raises or lowers MEK5 binding to wildtype human MEKK2 PB1 domain | Q9Y2U5 | bead flow cytometry, Alexa488-MEK5 binding to MEKK2 WT; actives lie on both sides | binding response (% of control), % at 10 µM | hit rate 1.1% among 290,000 | AID 1531; in the data active = binding response below about 67% or above about 130%
MEKK2wt confirm: raises or lowers MEK5 binding to wildtype human MEKK2, retest; shares compounds with MEKK3 PB1 HTS; bead flow cytometry, Alexa488-MEK5 binding to MEKK2 WT; actives lie on both sides; binding response (% of control), % at 10 µM; hit rate 2.4% among 5,900; in the data active = binding response below about 16% or above about 210%; inactive = in between
MEKK2mut confirm: signal of MEK5 binding to mutant human MEKK2, retest; shares compounds with MEKK3 PB1 HTS; bead flow cytometry, Alexa488-MEK5 binding to MEKK2 mutant; percent response, % at 10 µM; hit rate 2% among 5,900; in the data active = percent response mostly above about 71%, no sharp cut-off; inactive = mostly below about 38%;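 note: higher means compound restores mutant binding toward wildtype level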
MEKK3 confirm: MEKK3-MEK5 PB1 inhibition, single concentration confirmation | hit rate 1.8% among 5,900 | binding response (% of control), % at 10 µM | bead flow cytometry, Alexa488-MEK5 binding to MEKK3; hits give low values | shares compounds with MEKK3 PB1 HTS;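 active = binding response below 72% of control, or above a set upper limit, though filed actives all read lower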;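 note: 100% = DMSO only wells and 0% = binding blocked by excess unlabeled MEK5; lower values mean stronger disruption of MEK5 binding to MEKK3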
Starred values were filed as active, the others as inactive; x = no result shown; ! = repeats disagree; [ ] = remark or other dose. Most compounds without a hit are left out; they make up all but 2.9% or so of the library.

SMILES	MEKK2mut PB1 HTS	GRK2 inh	B2AR ag	MEKK3 PB1 HTS	MEKK2 WT-MEK5	MEKK2wt confirm	MEKK2mut confirm	MEKK3 confirm
NNC(=O)Cn1c(COc2ccc(Cl)cc2)nc2ccccc21	-2	1	-6	97	96	x	x	x
CCCc1cc(=O)[nH]c(SCC(=O)Nc2sc3c(c2C(N)=O)CCCC3)n1	x	0	-8	x	x	x	x	x
CSCCC(=O)N1CCC(n2nccc2NC(=O)CCCc2ccccc2)CC1	7	0	-5	99	100	x	x	x
C#CCOCCOCCOCCNc1nc(N2CCN(C(=O)[C@H](Cc3cc4ccccc4[nH]3)n3cc(C(N)CC(C)C)nn3)CC2)nc(N2CCN(C(=O)[C@H](CCC(=O)O)n3cc(C(N)[C@H](C)CC)nn3)CC2)n1 (some centres not stated)	4	0	-1	100	108	x	x	x
O=C(c1sc(N2CCOCC2)nc1-c1ccccc1)N1CCCCC1	0	1	-2	131*	104	98	4	104
Cc1ccc(/C=N/NC(=O)c2nc3nc(C)cc(C)n3n2)cc1	1	0	-19	108	105	x	x	x
COc1ccc(-c2csc(NC(=O)c3cccc(S(=O)(=O)N4CCN(C)CC4)c3)n2)cc1	-8	0	2	72*[inhibitor]	102	125	43	106
Cc1[nH]nc(SCC(=O)NCc2ccc(F)cc2)c1[N+](=O)[O-]	-1	0	3	131*	103	104	2	101
COC(=O)c1cc(NC(=O)c2cc(C(C)(C)C)nn2Cc2ccc(F)cc2)ccc1N1CCOCC1	32	2	9	133*	130	103	-2	103
O=C(O)COc1ccccc1/C=N/NC(=O)CSc1nc2ccccc2n1Cc1ccc(Cl)cc1	-28	1	4	50*[inhibitor]	57	103	6	106
COc1ccc(CC(=O)Nc2ccc(N(C)C)c3ccccc23)cc1	5	17	8	96	101	x	x	x
CN(Cc1ccccc1)C(=O)CCn1c(=O)c2cccn2c2cccnc21	3	0	-28	105	109	x	x	x
O=C(NC1(C(F)(F)F)N=C(c2ccccc2)NC1=O)c1ccccc1 (configuration not stated)	-1	0	1	99	98	x	x	x
COc1ccccc1NC(=O)Cn1nnc(-c2ccccc2NC(=O)c2cc3ccccc3oc2=O)n1	-7	3	6	76*[inhibitor]	81	98	-1	99
COC(=O)C1CCN(CCCOc2ccc(CN3CCN(c4ccc([N+](=O)[O-])cc4)CC3)cc2)CC1	30	0	10	106	141*	110	4	98
CN1c2ccccc2C(O)=C(C(=S)Nc2ccc(F)c(Cl)c2)S1(=O)=O	8	1	6	130*	129	96	9	103
CCN(C(=O)c1ccco1)c1nnc(-c2cccnc2)s1	-3	0	-23	100	95	x	x	x
CCCC1Cc2c(sc(NC(=S)NC(=O)c3ccccc3)c2C#N)CO1 (configuration not stated)	0	0	x	134*	105	97	-3	93
CCCCN(C(=O)C1CC(=O)N(CCc2ccc(OC)c(OC)c2)C1)c1c(N)n(CC(C)C)c(=O)[nH]c1=O (configuration not stated)	x	x	-3	x	x	x	x	x
CN(C)CCCNS(=O)(=O)c1cc(Cl)ccc1Cl	2	0	-1	96	100	x	x	x
CCOC(=O)C(C)Oc1cccc2c(=O)n(CC(=O)NCCc3ccccc3)ccc12 (configuration not stated)	15	0	15	112	105	x	x	x
CC1CN(C(=O)c2ccc(Oc3ccccc3)cc2)CC(C)O1 (configuration not stated)	-4	1	0	70*[inhibitor]	86	99	-5	98
COCCCNC(=O)c1ccc(N2CCCC2)c(NS(=O)(=O)c2ccc(C)cc2)c1	5	4	4	101	108	x	x	x
CC(C)(C)[C@H]1C=C(C(=O)NCc2nc3ccccc3[nH]2)O[C@@H](OCc2ccc(CO)cc2)C1	-3	3	8	100	95	x	x	x
O=C(Nc1cc(Cl)cc(Cl)c1)C(c1ccccc1)N1CCCCC1 (configuration not stated)	1	0	11	153*	122	118	6	104
SMILES	MEKK2mut PB1 HTS	GRK2 inh	B2AR ag	MEKK3 PB1 HTS	MEKK2 WT-MEK5	MEKK2wt confirm	MEKK2mut confirm	MEKK3 confirm
CCc1cccc(C)c1NC(=S)NCC(c1cccnc1)N1CCOCC1 (configuration not stated)	0	0	0	144*	106	100	0	103
O=C(c1cc(S(=O)(=O)N2CCOCC2)ccc1F)N(Cc1nnc(-c2ccccc2Cl)o1)C1CC1	x	1	3	x	x	x	x	x
Nc1nc(NCc2ccccc2)nc(NCc2ccccc2)c1[N+](=O)[O-]	1	4	-9	152*	112	106	6	106
COc1ccc(NC(=O)NNC(=O)C(C)Oc2ccc3ccccc3c2)cc1 (configuration not stated)	-5	0	3	101	99	x	x	x
COc1ccc(N2CCN(C(=O)CSc3nnc4c(C)cc5cc(C)ccc5n34)CC2)cc1	x	0	-6	x	x	x	x	x
CCOC(=O)C1CCN(C(=O)COC(=O)COc2ccc(Cl)cc2)CC1	-17	1	-3	37*[inhibitor]	53	100	-6	101
O=C(O)C1Nc2ccc(OC(F)(F)F)cc2C2C=CCC12 (configuration not stated)	0	29	x	102	98	x	x	x
CC(/C=N\NC(=O)CN1CCN(S(=O)(=O)c2ccc(C)cc2)CC1)=C\c1ccccc1	0	2	2	132*	107	99	-2	106
O=C(CN1C(=O)NC2(CCCC2)C1=O)NCc1ccc(Cl)cc1	x	0	-1	x	x	x	x	x
Cc1oc(-c2ccc(Cl)cc2)nc1CN1CCCC(C(=O)NC2CC2)C1 (configuration not stated)	5	0	8	108	106	x	x	x
Cc1ccc2cc(CN(Cc3nnnn3C3CCCCC3)CC3CCCO3)c(=O)[nH]c2c1 (configuration not stated)	-20	0	-15	1.0*[inhibitor]	-3.0*[inhibitor]	94	-1	99
Cc1ccc(S(=O)(=O)N2CCN(CC(=O)N/N=C\C(Cl)=C\c3ccccc3)CC2)cc1	0	2	-5	137*	106	96	-5	99
COC(=O)/C=C1\C(=O)N(c2nc3ccccc3s2)C(=S)N1c1ccc(F)cc1	-41	0	17	1.0*[inhibitor]	0.0*[inhibitor]	99	0	99
COC(=O)CC(NC(=S)NC(=O)c1ccccc1)c1ccc(Br)cc1 (configuration not stated)	1	0	2	103	98	x	x	x

Screens as filed in PubChem.
